CSC inhib = cancer stem cell viability inhibitors, primary screen, luminescence; hit rate 1.1% among 300,000; inhibition, % at 7.5 µM; cancer stem cell-like cells viability; in the data active means inhibition above about 75%; inconclusive means no clear call, values can overlap the other calls; tested in HMLE shEcad cells
Shn3 3UTR inh = reduction of Shn3 3'UTR firefly luciferase signal, primary screen, Schnurri-3 inhibitor project, cell-based, Clone20 osteoblasts, set 2; Clone20 osteoblast Shn3 3'UTR firefly luciferase, 24 h; inhibition, % at 12.5 µM; hit rate 0.52% among 360,000; AID 588674, 2011;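 active means mean inhibition of at least 75% with every replicate also reaching 75%; inconclusive means mean inhibition at least 75% but some replicate below; inactive means mean inhibition below 75%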;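 further: 0% = median of neutral control wells and 100% = pilot-screen positive control compound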
Beta cell apopt = inhibitors of cytokine-induced beta cell apoptosis, primary screen, luminescence; hit rate 0.8% among 300,000; INS-1E cytokine-induced death, ATP luminescence, 48 h; percent of positive-control rescue, neutral wells zero; AID 435005, 2010; protection from apoptosis, % (concentration not given with the values);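 active means Every replicate reaches about 75%, or at least half do and their mean reaches it too, limit read from the data; inconclusive means At least half of replicates reach the limit but their mean does not; inactive means Under half of replicates reach the limit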;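 further: 0% = cytokine-treated negative control wells and 100% = positive control rescue; higher means more ATP so stronger rescue from cytokine killing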
PfHsp90 set2 = growth inhibition of PfHsp90-expressing yeast, primary screen, antimalarial PfHsp90 inhibitor project, S. cerevisiae, BacTiter-Glo luminescence, single point, set 2; hit rate 0.32% among 310,000; AID 504621, 2011; inhibition, % at 9.4 µM; BacTiter-Glo ATP, 48 h; yeast lacking PDR1 and PDR3 efflux regulators;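 active means every replicate shows inhibition above about 80%, whatever the replicate mean, limit read from the data; inconclusive means mean inhibition reaches the set limit but some replicate falls short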;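 further: 0% = DMSO neutral controls and 100% = 20 µM radicicol positive controls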
Calb FLC = C. albicans growth inhibition with fluconazole, primary screen, CaCi-2 strain, Alamar Blue fluorescence. AID 1979, 2009. growth inhibition, % (test concentration not listed). hit rate 0.57% among 300,000. C. albicans CaCi-2 (fluconazole-resistant clinical isolate) + fluconazole, 48 h;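 active means growth inhibition above about 58% in most replicates, limit read from the data, passing the limit was not always enough; inconclusive means exactly half the replicates above a set limit; inactive means most replicates below a set limit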;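 further: all wells also contain fluconazole at 8 µg/ml as a sub-toxic cotreatment; 0% = median of DMSO wells and 100% = median of geldanamycin control wells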
* hit, by the source's call; u = inconclusive; x = not tested or not shown. Only some compounds are listed: those with a hit (about 2.2% of all), similar ones and a draw of the others.

SMILES	CSC inhib	Shn3 3UTR inh	Beta cell apopt	PfHsp90 set2	Calb FLC
NS(=O)(=O)c1cccc(NC(=O)Cc2ccc(Cl)c(Cl)c2)c1	-10.2	0.6	-3.5	1.0	-26.7
Cc1cccc(NC(=O)COC(=O)Cc2cccs2)c1C	-6.3	-16.1	x	x	-3.5
CC(C)(C)c1nnc(NC(=O)C2CC(=O)N(CCc3ccc(F)cc3)C2)s1 (stereo not given)	-11.5	4.3	-4.9	3.7	2.1
COc1ccc(-c2nnc3n(CCc4ccccc4)c(=O)c4ccccc4n23)c(OC)c1	-10.3	0.7	5.6	107.2*	8.7
CCOc1cc(S(=O)(=O)NCc2ccncc2)ccc1Cl	-2.0	83.4	111.2*	-4.5	31.7
O=C(COC(=O)/C=C/c1ccccc1Cl)NC1CCCCCC1	4.5	8.8	-2.1	-8.6	-3.8
N=C1/C(=C\c2ccc(SCc3ccccc3)o2)C(=O)N=C2SC(CC(=O)N3CCOCC3)=NN12	-5.8	-3.9	1.5	26.0	4.8
O=C(C=Cc1ccccn1)c1ccccc1O	x	-17.4	x	114.1*	x
Cc1ccc(O)c(CNCCNCc2cc(C)ccc2O)c1	-16.6	25.5	53.2	4.5	-30.8
CCC1Oc2ccccc2N(CC(=O)NC2CCCCC2C)C1=O (stereo not given)	10.3	4.9	6.3	-8.8	2.7
COc1ccc(CCN(C)C(=O)C(CCSC)NC(=O)c2ccco2)cc1OC (stereo not given)	8.2	4.4	-7.8	x	x
COc1ccccc1-c1cc(C(F)(F)F)nc(N2CCCCC2)n1	27.6	-13.1	3.3	6.6	-10.9
C[C@H]1[C@H](C)CC[C@]2(C)CC[C@]3(C)C(=CC(=O)C4[C@@]5(C)CC[C@H](O)C(C)(C)C5CC[C@]43C)[C@H]12 (stereo not given in full)	98.2*	17.0	4.6	9.6	x
O=C(Nc1nc(-c2ccccn2)cs1)c1ncc(Cl)c(Cl)c1Cl	-12.4	9.6	16.5	109.9*	-9.9
Cc1csc(NC(=O)/C=C/c2ccc3c(c2)OCO3)n1	59.8	-11.0	4.4	19.8	5.6
NC(=O)CC(NC(=O)c1ccc(Br)cc1)c1ccc(N2CCCCCC2)c([N+](=O)[O-])c1 (stereo not given)	122.8*	89.5*	1.7	-30.6	-14.4
O=S(=O)(NCCc1ccc(Cl)cc1)c1cccc2cccnc12	-4.3	-7.2	-13.1	-0.9	17.9
CN1/C(=C\C=N\NC(=O)c2ccc(O)cc2)C(C)(C)c2ccccc21	7.6	88.3*	113.1*	-34.1	0.7
Nc1ccc(S(=O)(=O)N2CCC(Cc3ccccc3)CC2)cc1	12.9	-1.5	-0.2	20.9	-9.6
CCOC(=O)/C(=N/Nc1ccccc1)c1csc(Nc2ccccc2)n1	107.3*	-8.1	16.2	0.7	-26.7
Cc1cc(C)c(S(=O)(=O)/N=C2/C=C(Sc3ncn[nH]3)C(=O)c3ccccc32)cc1C	103.2*	93.8*	129.3*	16.1	x
COc1cccc(-c2nc(C(=O)NCC3CCCO3)cc3c2[nH]c2ccccc23)c1 (stereo not given)	29.7	12.7	32.8	-23.2	20.3
C/C(=N/NC(=O)c1ccc(-c2ccccc2)cc1)c1cc(O)cc(O)c1	95.8*	-17.5	-0.3	24.2	5.4
O=C(NC(=S)Nc1cccc(Cl)c1N1CCCCC1)c1ccc2c(c1)OCCO2	82.1*	21.8	15.8	-23.2	12.2
O=C(CN(c1ccccc1)S(=O)(=O)c1ccc(F)cc1)NCc1cccs1	x	-0.2	-0.9	-7.3	x
SMILES	CSC inhib	Shn3 3UTR inh	Beta cell apopt	PfHsp90 set2	Calb FLC
O=C(NNC(=O)C12CC3CC(CC(C3)C1)C2)c1ccccn1	17.1	-14.5	91.0*	-7.5	1.1
Cn1c(-c2c(N)n(CCc3ccccc3)c3nc4ccccc4nc23)nc2ccccc21	40.1	-6.2	44.5	-10.1	93.6*
COc1ccc(-n2c(CNc3ccc(C)cc3)nnc2SCC(=O)Nc2nc(-c3ccccc3)cs2)cc1	2.7	2.7	85.7*	-8.9	-2.1
O=C(Nc1ccccc1C(=O)Nc1nnc(C(F)(F)F)s1)c1ccccc1Cl	95.1*	38.9	111.9*	-3.0	-8.0
CC(=O)/C=C1\N(C)c2ccc(C)cc2C1(C)C	-7.0	71.2	98.6*	-8.2	0.7
Brc1ccccc1OCCNCc1ccccc1	9.5	-1.9	5.7	-31.9	-5.9
CC(C)C[C@H]1CN=C(Nc2ccccc2)N1CC1CCC(C(C)(C)C)CC1 (stereo not given in full)	78.6*	-32.1	110.7*	-0.8	x
CC1CCCN(c2nc(-c3cccnc3)nc3scc(-c4ccccc4)c23)C1 (stereo not given)	-3.3	-1.3	55.9	-6.7	4.4
FC(F)(F)c1cc(CCN2CCNC[C@@H]2Cc2ccccc2)cc(C(F)(F)F)c1	77.0*	40.4	18.2	7.1	1.8
Cc1cc(Sc2nc(N)ncc2[N+](=O)[O-])ncn1	15.3	59.4	-13.5	39.3	105.1*
COc1ccccc1-c1cc(C(F)(F)F)nc(N2CCCC2)n1	3.4	5.3	7.8	-22.0	-0.9
COCCNC(=O)C1(C)CCCN(Cc2ccc(-n3ccnc3)cc2)C1 (stereo not given)	x	7.2	x	x	x
COc1ccccc1NC(=O)CN1CCN(c2ccccc2OC)CC1	x	23.0	2.6	-13.9	62.8*
CCC(C)(C)c1ccc(Oc2ccc(N)cc2)cc1	x	88.2*	x	6.4	-29.3
O=C(CN1CCCCCCC1)N/N=C/c1ccc([N+](=O)[O-])o1	-1.2	-1.9	8.7	-10.0	7.0
COC(=O)c1c(NC(=O)C2CC2)sc(C(=O)Nc2ccccc2)c1C	13.6	-34.4	8.1	8.8	-19.2
CCN1CCN(Cc2ccc(NC(=O)c3cc(NC(=O)C(=O)c4c[nH]c5ccccc45)cc(OC)c3)cc2C(F)(F)F)CC1	-2.0	32.7	98.5*	-9.9	64.1
Cc1cc(/C([O-])=C(/C(=S)Nc2ccc(F)cc2)[n+]2ccccc2)c(C)n1-c1ccc(F)cc1	-0.3	-1.2	1.7	-2.8	-33.3
O=C(N/N=C/c1cccc([N+](=O)[O-])c1)c1c[nH]c2ccccc12	-4.6	x	14.9	7.6	-0.6
NC(=O)c1sc(-c2ccsc2)cc1NS(=O)(=O)c1ccc(C(F)(F)F)cc1	79.0*	x	12.6	x	14.1
C1=CCN(Cc2ccccc2)C1	-13.8	5.3	-6.2	5.7	x
CC1CCCCC1NS(=O)(=O)c1ccc(S(=O)(=O)NCc2ccncc2)cc1 (stereo not given)	x	x	77.2*	x	-6.9
CC1(C)CC[C@]2(C(=O)O)CC[C@]3(C)C(=CCC4[C@]56CC[C@@](O)(OC5)C(C)(C)C6CC[C@]43C)C2C1 (stereo not given in full)	x	20.3	x	x	x
N#Cc1ccc(NN=Nc2ccccc2C#N)cc1	x	15.6	x	x	x
Cc1nc(C)c(-c2ccc(SCc3ccccc3F)nn2)s1	14.9	-52.5	-3.6	-24.1	-2.0
Cc1ccc(C)c(S(=O)(=O)Nc2ccc(O)c3ccccc23)c1	21.5	-28.3	98.5*	-14.7	4.7

Screens as filed in PubChem BioAssay.
